# Screening results: PubChem BioAssay, National Center for Advancing Translational Sciences (NCATS)
# In the library only some 2.4% were active in any assay of this set; here they are far more common.
# D2 PAM-1: HTS Assay for Positive Allosteric Modulators of the Human D2 Dopamine Receptor: Primary Screen for Potentiators; D(2) dopamine receptor (Homo sapiens), P14416; HEK293 T-REx D2, calcium flux, EC20 dopamine potentiation; potentiation, % at 10 µM; 340,000 tested, 0.34% active;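 active means potentiation over 3 SD above the plate norm, cut at about 30% in these data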; further: 0% is about no effect
# Target sequence (P14416 whole entry, looked up): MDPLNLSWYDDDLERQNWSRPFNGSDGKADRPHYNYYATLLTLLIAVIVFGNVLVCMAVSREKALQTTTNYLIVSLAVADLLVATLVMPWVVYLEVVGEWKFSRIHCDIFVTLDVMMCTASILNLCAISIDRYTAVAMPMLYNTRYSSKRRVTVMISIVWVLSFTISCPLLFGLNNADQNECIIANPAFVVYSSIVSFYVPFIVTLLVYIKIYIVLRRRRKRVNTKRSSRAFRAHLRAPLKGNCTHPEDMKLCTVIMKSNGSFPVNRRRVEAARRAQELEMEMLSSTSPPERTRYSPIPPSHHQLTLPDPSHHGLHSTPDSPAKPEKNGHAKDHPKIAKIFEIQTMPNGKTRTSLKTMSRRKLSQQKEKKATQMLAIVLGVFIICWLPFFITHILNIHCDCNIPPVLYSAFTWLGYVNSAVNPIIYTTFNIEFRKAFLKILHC
#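 Calcium flux readout, no-wash dye, 1 read/s. Inducible HEK293 Trex D2 line, overnight 30 C. Compound alone 180 s (agonist flags), then EC20 dopamine, another 180 s to score potentiation.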
# D2 ag-1: HTS Assay for Allosteric Agonists of the Human D2 Dopamine Receptor: Primary Screen for Agonists | D(2) dopamine receptor (Homo sapiens), P14416 | HEK293 T-REx D2 cells, calcium flux agonist mode | activation, % at 2 µM | 340,000 tested, 0.53% active | AID 485358, 2010;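 active means activation over 3 SD above normal in the single-dose calcium agonist read, cut at about 30% in these data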; further: 0% is about no effect
#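 HEK293 Trex D2 cells, tetracycline-induced, o/n 30 C 5% CO2; no-wash Ca dye, RT 30–90 min; 10-cycle baseline, 23 nl cpd added, kinetic Ca read 180 s; agonist hits = positive Ca response.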
# D2 PAM-2: Beta-Arrestin HTS for Positive Allosteric Modulators of the Human D2 Dopamine Receptor: Potentiators; AID 624464, 2012; DiscoveRx D2 beta-arrestin cells, luminescence, 90 min; 100% = 57 uM dopamine signal; potentiation, % (concentration not given with the values); 360,000 tested, 0.23% active; D(2) dopamine receptor (Homo sapiens), P14416; in the data active means potentiation above about 50%; inconclusive means mostly about 30% to 49%
#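 PathHunter beta-arrestin assay in DiscoveRx D2 cells. Compounds were added with an EC20 of dopamine (50 nM final) for 90 min at 37 deg C. Luminescence was read 1 h after detection reagent, with 57 uM dopamine as the EC100 control.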
# D2 ag-2: Beta-Arrestin HTS for Positive Allosteric Modulators of the Human D2 Dopamine Receptor: Agonists. DiscoveRx PathHunter D2 beta-arrestin, luminescence, 90 min; 100% = 57 uM dopamine signal. activation, % (test concentration not listed). 360,000 tested, 0.084% active; in the data active means activation above about 40%; inconclusive means between about 15% and that limit
#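 Agonist mode: compounds alone added to overnight-plated D2 PathHunter cells for 90 min at 37 C, with 57 uM final dopamine (EC100) defining full response. Beta-arrestin recruitment detected by chemiluminescent reagent, read after 1 h at ambient temperature.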
# D2 antagonist: HTS Assay for Allosteric Antagonists of the Human D2 Dopamine Receptor: Primary Screen for Antagonists | D(2) dopamine receptor (Homo sapiens), P14416 | HEK293 TREx D2 cells, calcium flux, dopamine EC80 | inhibition, % at 10 µM | 340,000 tested, 2% active; in the data active means inhibition above about 30%; inactive means below that, where a call was filed; further: 0% is about no effect
#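 Calcium mobilization kinetics were recorded at 1 s intervals in tetracycline-induced HEK293 T-REx D2 cells, first for 180 s after compound addition and then 180 s after EC80 dopamine.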
# * marks the source's active call; other numbers are inactive results; ? = inconclusive; · = not tested or not shown.
SMILES,D2 PAM-1,D2 ag-1,D2 PAM-2,D2 ag-2,D2 antagonist
COC(=O)c1cc2c(ccn2-c2ccc(F)cc2)n1CC(C)C,12,0,-5,-3,15
CS(=O)(=O)c1nc(-c2ccc(Br)cc2)cc(-c2ccccc2)c1C#N,-3,1,0,-2,41*
O=C(Nc1ccc(O)c2c(=O)cc(-c3ccccc3Cl)oc12)c1cccc(Cl)c1,1,0,-8,-3,23
Cc1ccc(/C=N/n2cnc3sc(C)c(C)c3c2=O)o1,47*,0,-5,-2,-4
CC1(C)ON(C2CCCCC2)[C@H]2c3nc4ccccc4n3C[C@H]21,1,2,0,0,39*
CCOc1ccc(NC(=O)c2sccc2-n2cccc2)cc1,65*,-1,-9,-5,5
Cc1ccc(S(=O)(=O)CCC(=O)OCC(=O)N2c3ccccc3NC(=O)C2(C)C)cc1,6,0,-15,-3,90*
Cc1cccnc1NC(=O)CSc1nnc(Cc2ccccc2)o1,-4,0,-5,-1,44*
O=C(NCCC1=CCCCC1)C1CCN(c2nnc(-n3cccc3)s2)CC1,-8,0,-1,-4,48*
O=C(Nc1cc(NC(=O)c2ccccc2Cl)ccc1Cl)c1ccccc1,4,-2,·,·,·
CCCc1nc(SCc2cc(=O)c3ccc(C)c(C)c3[nH]2)n[nH]1,2,0,·,·,·
C[C@H]1CN([C@@H](C)CO)C(=O)Cc2cc(NC(=O)CCC(F)(F)F)ccc2O[C@H]1CN(C)S(=O)(=O)c1ccc(Cl)cc1,·,·,-3,-1,·
Cc1csc2nc(CSc3nc4ccccc4o3)c(Br)n12,36*,0,9,-1,-4
O=C(COC(=O)c1ccc([N+](=O)[O-])o1)NC1CCS(=O)(=O)C1 (stereo not given),8,0,?,6,33*
Cc1nnc(SCc2cnc(-c3ccc(C(C)C)cc3)s2)n1C,1,-2,3,-3,67*
Cc1ccc2occ(C(=O)c3ccco3)c(=O)c2c1,2,-1,-2,-1,39*
CC(=O)c1c(-c2ccc(Cl)cc2Cl)noc1C,-11,0,-8,-19,30*
COc1cc(/C=C2\SC(c3ccc(C)cc3)=NC2=O)ccc1O,-4,4,-17,-4,32*
Cc1oc2ccc(O)cc2c1C(=O)c1ccc(Cl)cc1,-3,0,-12,2,8
CCOCc1cc(=O)[nH]c(SC)n1,-13,-1,-35,3,30*
C=CCNC(=S)NNC(=O)c1ccc(OCCC)cc1,-4,-1,-8,-5,6
Cc1csc2nc(-c3ccc(NS(=O)(=O)c4cc(F)ccc4F)cc3)cn12,9,1,·,·,·
CCCCNC(=O)c1ccc2c(c1)S(=O)(=O)c1ccccc1C2=O,-8,-1,11,5,7
CCc1ccc(OCC(=O)NC(Cc2c[nH]c3ccccc23)C(=O)O)cc1 (stereo not given),6,-1,·,·,·
CCOc1ccc(OCCCCN2CCCC2)cc1,-9,0,-21,-4,-3
SMILES,D2 PAM-1,D2 ag-1,D2 PAM-2,D2 ag-2,D2 antagonist
O=C(Cn1c(=O)nc(-c2ccccc2)c2ccccc21)NCc1ccccc1Cl,2,·,·,·,·
CN(C)CCCN1C(=O)c2cccc3c([N+](=O)[O-])ccc(c23)C1=O,-4,1,63*,?,1
COc1cc(NS(=O)(=O)c2ccc(NC(=O)/C(=C/c3ccccc3Cl)NC(=O)c3ccccc3)cc2)nc(OC)n1,11,1,-7,-4,17
COc1cccc(-n2c(=O)c3c4c(sc3n(Cc3ccc(C)cc3)c2=O)CCCC4)c1,-6,1,·,·,·
Cc1ccc(C)c(NC(=O)CN2C(=O)CCc3ccccc32)c1,1,0,·,·,·
CCN(CC(=O)NCc1ccc(F)cc1)C(=O)/C=C/c1ccc(OC)cc1,2,1,-2,2,-9
